The panel holds about 79,000 compounds, 15% with a hit somewhere; the sample as a whole holds those more often. Calls of active or inactive are those of the source. No stated cut-off is given here; in the data, active means growth inhibition above about 70%; inactive means the rest.
Legend:
[1] = NCI Yeast Anticancer Drug Screen. Data for the wt1 strain (AID 149);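 further: 0% = growth of vehicle-treated wt1 cultures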; settings: S. cerevisiae wt1 strain (SPY 50644) growth inhibition, active compounds read high
Outline: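 wt1 yeast, compound-treated; % growth inhibition vs vehicle control.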

[2] = NCI Yeast Anticancer Drug Screen. Data for the rad50EPP+ strain (AID 151);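 further: 0% = growth of vehicle-treated control cultures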; settings: S. cerevisiae rad50 mutant strain, active compounds read high
Outline: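 Read-out is yeast growth inhibition relative to vehicle; cells used were the rad50EPP+ strain.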

[3] = NCI Yeast Anticancer Drug Screen. Data for the mgt1 strain (AID 153); settings: S. cerevisiae mgt1 mutant growth inhibition, active compounds read high
Outline: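 Measured: inhibition of mgt1 yeast growth by compound, normalized to vehicle-treated cultures.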

[4] = NCI Yeast Anticancer Drug Screen. Data for the rad50 strain (AID 155);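 further: 0% = growth of vehicle-only cultures of the same strain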; settings: S. cerevisiae rad50 strain growth inhibition, active compounds read high
Outline: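 Genetically altered yeast (DNA repair pathway); compound treatment; growth inhibition vs vehicle ctrl.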

[5] = NCI Yeast Anticancer Drug Screen. Data for the mec2-1 strain (AID 157); settings: S. cerevisiae mec2-1 strain, active compounds read high
Outline: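 Using mec2-1 yeast: add compound, measure growth, express inhibition versus vehicle-treated cultures.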

[6] = NCI Yeast Anticancer Drug Screen. Data for the rad14 strain (AID 159);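 further: 0% = growth of vehicle-treated control cultures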; settings: S. cerevisiae rad14 strain growth inhibition, active compounds read high
Outline: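 Test compounds were applied to a repair-deficient yeast strain. Its growth was then compared with that of cultures given vehicle alone, and inhibition was expressed relative to those controls.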

[7] = NCI Yeast Anticancer Drug Screen. Data for the sgs1 mgt1 strain (AID 161);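 further: 0% = growth of cultures given vehicle only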; settings: S. cerevisiae sgs1 mgt1 strain, active compounds read high
Outline: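 Percent growth inhibition was derived by comparing compound-exposed mutant yeast with vehicle-exposed cultures. The strain carries alterations in DNA damage repair.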

[8] = NCI Yeast Anticancer Drug Screen. Data for the CLN2oe strain (AID 163);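 further: 0% = growth of vehicle-only control cultures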; settings: S. cerevisiae CLN2oe strain, active compounds read high
Outline: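 Whole-cell yeast growth assay. A strain engineered for altered cell-cycle control received compound, and inhibition relative to vehicle-treated cultures was recorded.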

[9] = NCI Yeast Anticancer Drug Screen. Data for the cln2 rad14 strain (AID 165);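 further: 0% = growth equal to vehicle treated cultures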; settings: S. cerevisiae cln2 rad14 strain, active compounds read high
Outline: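 Yeast strain cln2 rad14, bearing defects in cell cycle control and DNA repair, serves as the test system; values reflect growth inhibition compared with vehicle.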

[10] = NCI Yeast Anticancer Drug Screen. Data for the bub3 strain (AID 167); settings: S. cerevisiae bub3 mutant strain, active compounds read high
Outline: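 Yeast carrying a defined mutation is treated with each compound, and growth is compared with that of vehicle-exposed cells to give inhibition.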

[11] = NCI Yeast Anticancer Drug Screen. Data for the wt2 strain (AID 169);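 further: 0% = growth of vehicle-treated yeast cultures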; settings: S. cerevisiae wt2 strain growth inhibition, active compounds read high
Outline: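 Treated yeast vs. vehicle-treated yeast: growth inhibition determined.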

[12] = NCI Yeast Anticancer Drug Screen. Data for the mlh1 strain (AID 171);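 further: 0% = growth of vehicle-treated control cultures of the same strain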; settings: S. cerevisiae mlh1 strain growth inhibition, active compounds read high
Outline: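 A yeast strain with a defined genetic lesion serves as the test organism. Cultures receive compound or vehicle, and growth is measured.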

[13] = NCI Yeast Anticancer Drug Screen. Data for the sgs1 strain (AID 173);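 further: 0% = growth of vehicle-only control cultures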; settings: S. cerevisiae sgs1 mutant, active compounds read high
Outline: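 A genetically defined yeast mutant is incubated with the test compound, and its growth is compared to that of the same strain given vehicle.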

[14] = NCI Yeast Anticancer Drug Screen. Data for the mlh1 rad18 strain (AID 175); settings: S. cerevisiae mlh1 rad18 strain growth inhibition, active compounds read high
Outline: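 Steps: expose repair-defective yeast to compound; measure growth; express inhibition against vehicle-treated controls.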

[15] = NCI Yeast Anticancer Drug Screen. Data for the rad18 strain (AID 177); settings: S. cerevisiae rad18 mutant growth inhibition, active compounds read high
Outline: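 Measured value is growth inhibition of a yeast strain bearing a DNA repair alteration, referenced to vehicle-treated cells.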

[16] = at 5.0 µM (retest, dose inferred, filed as 0.5)
[17] = at 50.0 µM (retest, dose inferred, filed as 5.0)

Measured: growth inhibition

CCOc1ccc2ccc3cccnc3c2n1
inactive: [1]; at 1.2 µM -5% | [1]; at 3.7 µM -2% | [1]; at 11.0 µM 2% | [1]; at 33.0 µM 18% | [1]; at 100.0 µM 48% | [2]; at 1.2 µM -8% | [2]; at 3.7 µM 11% | [2]; at 11.0 µM 23% | [2]; at 33.0 µM 61% | [3]; at 1.2 µM -4% | [3]; at 3.7 µM 8% | [3]; at 11.0 µM -10% | [3]; at 33.0 µM 34% | [3]; at 100.0 µM 68% | [4]; at 1.2 µM -5% | [4]; at 3.7 µM 12% | [4]; [16] -1% | [4]; at 11.0 µM 26% | [4]; at 33.0 µM 59% | [4]; [17] 40% | [4]; at 50.0 µM 69% | [5]; at 1.2 µM -4% | [5]; at 3.7 µM -5% | [5]; [16] -3% | [5]; at 11.0 µM 8% | [5]; at 33.0 µM 13% | [5]; [17] 28% | [5]; at 50.0 µM 47.2% | [5]; at 100.0 µM 35% | [6]; at 1.2 µM -4% | [6]; at 3.7 µM 4% | [6]; at 11.0 µM -1% | [6]; at 33.0 µM 7% | [6]; at 100.0 µM 68% | [7]; [16] -8% | [7]; [17] 66% | [8]; at 1.2 µM -18% | [8]; at 3.7 µM -7% | [8]; at 11.0 µM -14% | [8]; at 33.0 µM 4% | [8]; at 100.0 µM 22% | [9]; [16] -33% | [9]; [17] -17% | [9]; at 50.0 µM -3.9% | [10]; at 1.2 µM -4% | [10]; at 3.7 µM -3% | [10]; [16] -9% | [10]; at 11.0 µM 1% | [10]; at 33.0 µM 36% | [10]; [17] 52% | [10]; at 50.0 µM 59% | [11]; at 1.2 µM 0% | [11]; at 3.7 µM 2% | [11]; at 11.0 µM 8% | [11]; at 33.0 µM 37% | [11]; at 100.0 µM 66% | [12]; at 1.2 µM -3% | [12]; at 3.7 µM -1% | [12]; at 11.0 µM 17% | [12]; at 33.0 µM 54% | [12]; at 100.0 µM 63% | [13]; at 1.2 µM -3% | [13]; at 3.7 µM 1% | [13]; at 11.0 µM 9% | [13]; at 33.0 µM 40% | [13]; at 100.0 µM 63% | [14]; [16] 2% | [14]; [17] 40% | [14]; at 50.0 µM 35% | [15]; at 1.2 µM -3% | [15]; at 3.7 µM 8% | [15]; at 11.0 µM 23% | [15]; at 33.0 µM 60%
active: [2]; at 100.0 µM 88% | [4]; at 100.0 µM 74% | [7]; at 50.0 µM 70.6% | [10]; at 100.0 µM 70% | [15]; at 100.0 µM 72%

Cc1cc(N(CCOS(C)(=O)=O)CCOS(C)(=O)=O)ccc1C=O
inactive: [1]; at 1.2 µM 27% | [1]; at 3.7 µM 28% | [1]; at 11.0 µM 32% | [1]; at 33.0 µM 37% | [1]; at 100.0 µM 31% | [2]; at 1.2 µM 15% | [2]; at 3.7 µM 45% | [2]; at 11.0 µM 34% | [2]; at 33.0 µM 30% | [2]; at 100.0 µM 15% | [3]; at 1.2 µM 14% | [3]; at 3.7 µM 26% | [3]; at 11.0 µM 34% | [3]; at 33.0 µM 41% | [3]; at 100.0 µM 44% | [4]; at 1.2 µM 4% | [4]; at 3.7 µM 16% | [4]; [16] 29% | [4]; at 11.0 µM 26% | [4]; at 33.0 µM 43% | [4]; [17] 57% | [4]; at 50.0 µM 50% | [4]; at 100.0 µM 66% | [5]; at 1.2 µM 6% | [5]; at 3.7 µM 23% | [5]; [16] 24% | [5]; at 11.0 µM 24% | [5]; at 33.0 µM 41% | [5]; [17] 57% | [5]; at 50.0 µM 54.8% | [5]; at 100.0 µM 68% | [6]; at 1.2 µM 20% | [6]; at 3.7 µM 36% | [6]; at 11.0 µM 50% | [6]; at 33.0 µM 64% | [7]; [16] 13% | [7]; [17] 38% | [7]; at 50.0 µM 12.8% | [8]; at 1.2 µM 2% | [8]; at 3.7 µM 9% | [8]; at 11.0 µM 10% | [8]; at 33.0 µM 36% | [8]; at 100.0 µM 34% | [9]; [16] 34% | [9]; [17] 45% | [9]; at 50.0 µM 36.9% | [10]; at 1.2 µM 16% | [10]; at 3.7 µM 17% | [10]; [16] -3% | [10]; at 11.0 µM 4% | [10]; at 33.0 µM 18% | [10]; [17] 13% | [10]; at 50.0 µM 4.7% | [10]; at 100.0 µM 34% | [11]; at 1.2 µM -45% | [11]; at 3.7 µM -46% | [11]; at 11.0 µM -43% | [11]; at 33.0 µM 1% | [11]; at 100.0 µM 33% | [12]; at 1.2 µM 14% | [12]; at 3.7 µM 28% | [12]; at 11.0 µM 24% | [12]; at 33.0 µM 52% | [12]; at 100.0 µM 60% | [13]; at 1.2 µM 19% | [13]; at 3.7 µM 22% | [13]; at 11.0 µM 39% | [13]; at 33.0 µM 51% | [13]; at 100.0 µM 58% | [14]; [16] 56% | [15]; at 1.2 µM 29% | [15]; at 3.7 µM 50%
active: [6]; at 100.0 µM 83% | [14]; [17] 88% | [14]; at 50.0 µM 82.5% | [15]; at 11.0 µM 70% | [15]; at 33.0 µM 86% | [15]; at 100.0 µM 89%

— PubChem BioAssay (NCI)
